Values joined by “and” are separate entries in the source; they are usually repeats but may differ in a detail not shown here. Equal values may be shown once. Compounds without any hit were thinned out: in the full panel of roughly 83,000, 20% have a hit.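 Plates (96-well) were seeded with cells, treated with compound at one concentration, and incubated for 48 hours before percent growth was determined.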 A number with no mark means an inactive call. Active and inactive are the calls of the source. How the source made its calls: active means growth percent below 10; inactive means the rest.

For the test, the system named is NCI-H460 lung. In words: NCI-60 one-dose screen, 48 h (100 = growth as untreated, 0 = no growth, -100 = all killed). The following applies: 10 µM unless noted.
Regarding `CCC(CCCN(CC)CCc1ccccc1)OC(=O)c1cc(OC)c(OC)c(OC)c1` (configuration not stated), the growth is 101%.

As for `CCC(CC)COC(=O)c1ccc(O)c(O)c1`, the growth is 73.8%.

As to `COC(=O)Nc1nc2ccc(C(=O)c3ccccc3)cc2[nH]1`, the growth is 6.48% (active) and 1.24% (active) and -0.135% (active).

For the molecule `CC(=O)ON=C1C=CC(=C(C#N)c2ccccc2)C=C1`, the growth was 4.7% (active).

For `NC(=O)/C=C/C(=O)c1c(Cl)cccc1Cl`, the growth is -34.1% (active).

`CCCCCCCCCCCCCCCC[N+](C)(CCO)Cc1cnc[nH]1` (configuration not stated): the growth was -93.3% (active).

`Oc1c(Br)cc(Cl)cc1C(c1cc(Cl)cc(Br)c1O)C(Cl)(Cl)Cl`: the growth was 1.1% (active).

`CC1OC2CC(=O)OC2C2=C1C(=O)c1c(O)cccc1C2=O` (configuration not stated): the growth was -0.634% (active).

In the case of `CC(C)(C)c1ccc(O)c(C2CCCCC2)c1`, the growth is 107%.

In the case of `Oc1c(Cl)cc(Cl)c2cccnc12`, the growth was 24.7% and 27.4%.

For `CCN(CC)CC(C)(C)C(=O)/C=C/c1ccc(Cl)c(Cl)c1`, the growth was -9.28% (active).

For `CN(C)CCOc1ccc2c(c1)C(=O)/C(=C\c1ncc([N+](=O)[O-])n1C)C2`, the growth is -57.5% (active).

Regarding `C/C=C1\SC(=S)NC1=O`, the growth is 107%.

Turning to `CCOC(=O)/C(=C\c1ccc(-c2ccccc2)cc1)C(C)=O`, the growth was 103%.

In the case of `N#CSCc1ccc(CSC#N)c(Cl)c1`, the growth was 75.5%.

Consider `CNC(=O)N/N=C/c1ccc([N+](=O)[O-])o1`, for which the growth is 109%.

On to `Cc1cc2nc(CS)[nH]c2cc1C`, for which the growth was 93%.

As to `N#CC1C(=O)SC2c3ccccc3C(=O)c3ccccc3C12` (configuration not stated), the growth is 96.9%.

As to `Nc1nc(N)c2c(ccc3c2ccn3Cc2cccc([N+](=O)[O-])c2)n1`, the growth was -88.6% (active).

Turning to `Cn1c2c(c3ccccc31)CCN1C[C@@H]3CCCC[C@H]3C[C@@H]21`, the growth was 0.684% (active).

For the molecule `Oc1c(Br)c(Br)c(O)c(Br)c1Br`, the growth is 120%.

As to `O=C(Nc1ccccc1)Oc1c(Cl)c(Cl)c(Cl)c(Cl)c1Cl`, the growth was 109% and 103%.

Consider `Nc1ncnc2c1ncn2C1OC(CO)C(O)C1O` (configuration not stated), for which the growth was 113% and 43.4% and 103%.

On to `Nc1nc(N)c2nc(CNc3ccc(C(=O)NC(CCC(=O)O)C(=O)O)cc3)cnc2n1` (configuration not stated), for which the growth is 15.2% and 12.2%.

On to `O=C(CC1(O)C(=O)Nc2c(Cl)ccc(Cl)c21)c1ccc(Cl)cc1Cl` (configuration not stated), for which the growth was 108%.

Consider `O=C(/C=C\c1ccccc1)N1c2ccccc2CC1c1c[nH]c2ccccc12` (configuration not stated), for which the growth was 70.1%.

Consider `CC1=CC(O)C2CC1C2(C)C` (configuration not stated), for which the growth is 108%.

Consider `CCN1/C(=C\c2cc[n+](CC)c3ccccc23)C=Cc2ccccc21`, for which the growth was -32.8% (active).

As for `CC(C)c1ccc2nc3ccc(C(=O)NCCN4CCN(c5ccccc5)CC4)cn3c(=O)c2c1`, the growth was 65.2%.

Regarding `O=C(O)C1C2CC3C(OC(=O)C31)C2Br` (configuration not stated), the growth was 98.3% and 100%.

On to `NC(=S)N/N=C/c1ccc(Cl)s1`, for which the growth is 101%.

As to `CCN(CC)CCOc1ccc(-c2nc3cc(Cl)ccc3s2)cc1`, the growth was -64.6% (active).

Values taken from PubChem BioAssay (NCI).
